RXFP1 antagonist: RXFP1 (human) relaxin receptor antagonism; Q9HBX9; HEK293-RXFP1, relaxin-stimulated cAMP HTRF, 30 min; stronger effect = lower value; activity change, negative = inhibition, % at 57.5 µM; hit rate 0.59% among 350,000;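 active = activity change of -60% or lower, but not beyond a set lower limit; inconclusive = change between -60% and -40%, or beyond the set limit; inactive = change above -40%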; note: % is set by controls: 0 for no effect and ±100 for the full control effect
Target sequence (Q9HBX9 whole entry, looked up): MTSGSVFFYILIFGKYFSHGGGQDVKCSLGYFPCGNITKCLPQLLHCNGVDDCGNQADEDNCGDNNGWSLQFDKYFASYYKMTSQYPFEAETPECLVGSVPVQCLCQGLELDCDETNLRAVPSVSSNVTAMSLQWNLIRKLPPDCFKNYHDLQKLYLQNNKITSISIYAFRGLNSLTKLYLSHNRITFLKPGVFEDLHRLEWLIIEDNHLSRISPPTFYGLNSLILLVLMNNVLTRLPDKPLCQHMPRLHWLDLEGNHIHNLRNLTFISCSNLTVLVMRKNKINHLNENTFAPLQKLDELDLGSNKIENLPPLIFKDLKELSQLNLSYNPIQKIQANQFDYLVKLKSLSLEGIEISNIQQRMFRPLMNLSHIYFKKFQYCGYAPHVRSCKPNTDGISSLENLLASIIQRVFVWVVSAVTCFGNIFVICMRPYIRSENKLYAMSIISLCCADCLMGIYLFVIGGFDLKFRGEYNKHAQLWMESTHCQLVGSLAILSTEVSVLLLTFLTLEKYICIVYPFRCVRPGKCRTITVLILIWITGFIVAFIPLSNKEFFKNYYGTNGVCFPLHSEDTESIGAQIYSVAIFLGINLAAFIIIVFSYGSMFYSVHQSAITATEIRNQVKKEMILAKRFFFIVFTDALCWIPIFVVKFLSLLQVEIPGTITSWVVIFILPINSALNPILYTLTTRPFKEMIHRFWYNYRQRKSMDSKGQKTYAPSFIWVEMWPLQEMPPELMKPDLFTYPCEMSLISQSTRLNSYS
TSHR antagonist: antagonists of human thyroid stimulating hormone receptor | P16473 | TSHR-expressing cells, TSH-stimulated cAMP HTRF, 2 h; stronger effect = lower value | AID 504810 | hit rate 0.2% among 330,000 | activity change, negative = inhibition, % at 11.5 µM;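 active = activity change below a set negative limit, meaning inhibition stronger than a set level, cut at about -70% in these data; inconclusive = activity change between two set negative limits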; note: % is set by controls: 0 for no effect and ±100 for the full control effect
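Freshly harvested TSHR cells receive pin-tooled compound, then EC80 TSH at 4nM final. After 2 hours at 37 deg C, antibody in lysis buffer and cAMP-d2 are added; 30 minutes at ambient temperature precede the HTRF read.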
gsp antagonist: gsp mutant antagonism; hit rate 0.4% among 340,000; Potency, µM (series often up to 76.9 µM), for inactives: at the highest dose activity change, negative = inhibition, most hits filed as inhibitors; AID 624288; gsp-mutant cells, cAMP HTRF, 30 min; calls by dose curve; cell line not stated here;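 note: intracellular cAMP measured with PDE inhibitor Ro 20-1724 present during compound exposure; potency is the fitted concentration of half-maximal effect; % is set by controls: 0 for no effect and ±100 for the full control effect; nearly all actives have a fitted effect of over 65% in size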
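G418-selected cells were plated in DMEM/10% FBS for 16-24 h at 37C, then treated with compounds plus the PDE inhibitor […] (300 uM solution added) for 30 min at 37C. Intracellular cAMP was measured by HTRF after 30 min lysis at room temperature.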
gsp ag: activates gsp, the McCune-Albright syndrome mutation | Potency, µM (doses to about 76.9 µM), for the others: top-dose activation (cAMP increase), actives largely listed as activators | gsp mutant cells, cAMP HTRF, 30 min | hit rate 0.13% among 340,000; active = well fitted activation curve with a large enough effect; inconclusive = small, poorly fitted or top-dose-only effect, or another doubt; inactive = no such curve, though single readings can be large or run the other way; cell line not stated here;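 note: phosphodiesterase inhibitor Ro 20-1724 added with compounds to block cAMP breakdown; potency is the fitted concentration of half-maximal effect; nearly all actives have a fitted effect of over 60% in size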
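Cells stably selected in G418 were plated at 2000/well, grown 16-24 hr, then given compounds in DMSO with the PDE inhibitor […] (300 uM solution added) for 30 min at 37C; cAMP was read by HTRF.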
RXFP1 agonist: agonists of human relaxin receptor RXFP1 | hit rate 0.3% among 370,000 | HEK293T-RXFP1 cAMP TR-FRET, 30 min; response scale: percent of porcine relaxin response, buffer zero | Q9HBX9 | Potency, µM (titrated, usually from 57.5 µM), without a hit: at the top dose activation, actives largely listed as activators; active = well fitted activation curve with a large enough effect; inconclusive = small, poorly fitted or top-dose-only effect; note: potency is the fitted concentration of half-maximal effect; % is set by controls: 0 for no effect and ±100 for the full control effect; nearly all actives have a fitted effect of over 60% in size
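Agonist response is measured as cAMP accumulation in an RXFP1-transfected HEK293T line under PDE4 inhibition. Values are scaled between buffer-only and 29 nM porcine relaxin, and EC50s come from standard Hill equation fits.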
* = called active by the depositor; ? = inconclusive; . = not tested or not shown; ! = a repeat was not active; [ ] = another dose, or the depositor's remark. Most compounds without a hit are left out; they make up all but 1% or so of the library.

SMILES	RXFP1 antagonist	TSHR antagonist	gsp antagonist	gsp ag	RXFP1 agonist
CCCC(=O)N(C1CC(C)C(C#N)(C#N)C1(C#N)C#N)N(C)C (stereo not given)	-85*	?	-3%	6%[15.4 µM]	0%
C/C(=N\NC(=O)c1ccccc1O)c1ccc(Br)s1	13	-11	-14%	0%	-1%
Nc1nonc1-n1nnc(C(=O)N/N=C/c2ccc(Br)cc2)c1-c1ccc2c(c1)OCO2	?	-14	?	18%	0%
CN(C)c1nc(=S)nc(NCc2ccccc2)[nH]1	0	-85*	6%	-2%[15.4 µM]	1%
CCc1cc(/C(Cc2ccccn2)=N\O)c(O)cc1O	0	-21	35µM*	13%	-2%
Cc1[nH]n(-c2ccccc2)c(=O)c1/C=C1/C=c2ccccc2=N1	2	-10	9%	18%[15.4 µM]	1%
CCOC(=O)c1cccc(NC(=O)c2nn(-c3ccc(OC)cc3)c(=O)c3c2c2ccccc2n3C)c1	-1	.	.	.	-2%
Nc1nonc1-n1nnc(C(=O)N/N=C/c2cccnc2)c1CSc1ccccc1	-6	1	-22%	-81%	0%
CCC(=O)Oc1c(Sc2ccc(Cl)cc2)c(C)nn1C(C)(C)C	.	.	.	.	-2%
CCOC(=O)c1c(NC(=S)Nc2ccc(Cl)cc2)sc(C)c1C	-1	7	-10%	-7%	2%
C[C@@]12C(=O)N(c3ccc(C(F)(F)F)cc3)C(=O)N1[C@@H]1c3ccccc3OC[C@@H]1[C@H]2c1ccccc1	.	-16	32µM*	.	0%
C[C@H]1C[C@H]2[C@@H]3CCC4=CC(=O)C=C[C@]4(C)[C@@]3(Cl)[C@@H](O)C[C@]2(C)[C@@]1(O)C(=O)CO	-70*	5	-8%	.	2%
COc1ccc(S(=O)(=O)n2nc(C)c(S(=O)(=O)N3CCCCCC3)c2C)cc1C	.	.	.	.	1%
CCOc1cc(/C=C2\CN(C)C/C(=C\c3ccc(O)c(OCC)c3)C2=O)ccc1O	-13	-19	-20%	-12%	0%
COc1cc(/C=C(\C#N)c2nc3ccccc3s2)cc([N+](=O)[O-])c1O	-7	-71*	?	-1%[15.4 µM]	2%
Cc1ccc(CNC(=O)CN2C(=O)C3CCCCN3c3ccc(C(=O)N(C)C)cc32)cc1 (stereo not given)	1	.	.	.	1%
O=C(NC(=S)Nc1nc(-c2ccccc2)cs1)c1ccco1	-63*	-23	-7%	-59%	2%
CCOc1ccc(NC(=O)Cn2c(=O)oc3cc(S(=O)(=O)NC4CCCC4)ccc32)cc1	.	.	.	.	3%
CN(C(=O)CSc1ncnc2sc3c(c12)CCCC3)C1CCS(=O)(=O)C1 (stereo not given)	12	-8	-4%	11µM*	.
O=C(NCCc1csc(-c2cccc(F)c2)n1)c1ccc(Br)o1	-78*	.	.	.	-2%
CC(C)C(Cl)=NOC(=O)Nc1ccc(S(N)(=O)=O)cc1	-73*	.	11%	12%	.
CCOC(=O)c1c(C)[nH]c(C)c1S(=O)(=O)N1CCC(C(=O)N2CCN(c3cccc(C)c3)C(C)C2)CC1 (stereo not given)	-14	.	.	.	-1%
CCCCNc1c(-c2cccc(-c3ccc(OC)cc3)c2)nc2ccc(C)cn12	.	-83*	?	.	17%
Cc1cccc(N2CC(C(=O)Nc3nnc(SCCN4CCOCC4)s3)CC2=O)c1 (stereo not given)	-15	4	-11%	4%[15.4 µM]	-2%
O=C(COc1ccc(/C=N/NC(=O)C(=O)N2CCCCC2)cc1)Nc1ccccc1Cl	-73*	-8	-18%	3%	-1%
SMILES	RXFP1 antagonist	TSHR antagonist	gsp antagonist	gsp ag	RXFP1 agonist
O=C(NCCc1ccccc1)c1cc2ccccc2oc1=O	-2	-118*	0%	19%	4%
Cc1cc(F)ccc1NC(=O)Cn1cc(S(=O)(=O)NC(C)C)c(S(=O)(=O)NC(C)C)c1	1	.	.	.	0%
CC(C)c1nc(N2CCN(C(=O)c3ccco3)CC2)c(C#N)c2c1COC(C)(C)C2	-61*	-14	-11%	-10%	3%
N#CC(C#N)=C1C=CC=CN1/C(=C\c1ccco1)C(=O)c1ccc(Cl)cc1	?	-84*	16%	11%	0%
COc1ccc(OC)c(NC(=O)CSc2nc(O)cc(=O)n2CC(C)C)c1	-80*	-22	-19%	-4%	.
CN(C)CCN(Cc1ccccc1)S(=O)(=O)c1ccc(-c2cc(C(F)(F)F)on2)s1	?	.	.	.	3%
CCC(=O)c1ccc(OCC(=O)Nc2cccc(S(=O)(=O)N(C)c3ccccc3)c2)cc1	10	?	28µM*	-3%	-1%
Cc1ccc2ncc3c(-c4ccccc4)nn(CC(=O)NC4CCCCC4)c3c2c1	5	.	.	.	-2%
Cc1ccccc1Nc1c(-c2cccnc2)nc2cccc(C)n12	?	7	-10%	-21%	0%
Cc1cccc(Cl)c1NC(=O)N1CCN(c2ccnc3cc(Cl)ccc23)CC1	-4	-3	28µM*	23%	3%
CN(C)CCCN(C(=O)c1ccc(S(=O)(=O)N(C)C2CCCCC2)cc1)c1nc2ccc(F)cc2s1	-25	-2	9%	17%	0%
CC(=O)c1cccc(NC(=O)c2sc3nc4n(c(=O)c3c2C)CCCC4)c1	23	-132*	?	?	26%
CC(C(=O)Nc1nc(-c2ccc(F)c(F)c2)cs1)N1C(=O)C2CC=CCC2C1=O (stereo not given)	?	-17	35µM*	-3%	1%
COc1ccccc1C(=O)NCCC(=O)Nc1ccncc1	-4	5	-6%	14%	0%
NC(=O)c1ccsc1NC(=O)COC(=O)/C=C/c1ccccc1	-69*	-18	?	23%[15.4 µM]	0%
CCc1ccc(-c2nc3ccc(Br)cc3c(C(=O)O)c2C)s1	-1	-7	5%	?	7.1µM*
CCC(=O)N1c2ccc(S(=O)(=O)CCC(=O)Nc3ccc(Br)c(C)c3)cc2CC1C (stereo not given)	.	.	.	.	1%
CC1(C)N=C(N)N=C(N)N1CCCCc1ccccc1	-6	.	-11%	14µM*	.
CCOC(=O)c1nnn2c1nc(SCC(C)=O)c1ccccc12	22	6	18%	26%[15.4 µM]	16µM*
Cc1ccc(Nc2cc(C)nc3ccc(C)cc23)cc1	-82*	-96*	5%	1%	1%
CCCOc1ccc(C(=O)Nc2ccc3oc(-c4ccc(N(C)C)cc4)nc3c2)cc1	5	.	.	.	3.2µM*
COc1ccc2c(c1)O[C@@H](c1cccc(C(F)(F)F)c1)[C@H](OC(=O)N[C@H]1CCCc3ccccc31)C2=O	.	0	.	.	0%
Cc1ccc(C)c(CSc2cn(CC(=O)N3CCCC3)c3ccccc23)c1	-74*	.	.	.	18%
CCCS(=O)(=O)c1nc(S(=O)(=O)c2ccc(C)cc2)c(NCCCN2CCCC2=O)s1	23	-10	-4%	2.8µM*	17%
O=C(C1=C(O)C(=O)N(CCN2CCOCC2)C1c1ccc(Cl)cc1)c1cc2ccccc2o1 (stereo not given)	10	-15	5%	?	?
